# High-throughput results (PubChem)
# Compounds with a hit are over-represented: about 5.9% of the library has one in this group of screens.
# ATXN viability: Viability Counterscreen for Primary qHTS for Inhibitors of ATXN expression; 400,000 compounds, 0.49% hits; S2 cells (HEK-293 line with an ATXN2-luciferase reporter) viability, CellTiter-Fluor protease fluorescence, 24 h; Potency, µM (titrated, usually from 56.7 µM), usual class: cytotoxic; note: nearly all actives have a fitted effect of over 40% in size
# ATXN2 expr inh: Primary qHTS for Inhibitors of ATXN expression | HEK-293 ATXN2-luciferase reporter, luminescence, 24 h | Potency, µM (titrated, usually from 57 µM), for the others: at the highest dose activity change, negative = inhibition, actives largely listed as inhibitors | 360,000 compounds, 0.72% hits; note: % is set by controls: 0 for no effect and ±100 for the full control effect; nearly all actives have a fitted effect of over 55% in size
#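 ATXN2-luciferase reporter cells (luciferase flanked by upstream and downstream ATXN2 gene portions) were treated 24 h at 37 °C with compounds at up to 57 uM. SteadyGlo luminescence gave expression; GF-AFC fluorescence gave viability.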
# KB-V1 MDR tox: qHTS assay for MDR1-selective chemotherapeutics: Primary screen using the drug-selected MDR subline cells KB-V1; KB-V1 MDR cells viability, CellTiter-Glo, 72 h; Potency, µM (titrated, usually from 46.1 µM), most hits filed as cytotoxic; 400,000 compounds, 3.4% hits; note: % is set by controls: 0 for no effect and ±100 for the full control effect; nearly all actives have a fitted effect of over 60% in size
#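 Readout: CellTiter-Glo luminescence, 10 min after addition. Cells: KB-V1 MDR subline, 72 h at 37 degrees C with compound. Analysis: corrected, normalized data fitted to concentration-effect curves.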
# KB-3-1 tox: qHTS assay for MDR1-selective chemotherapeutics: Primary screen using the parental adenocarcinoma cell KB-3-1. KB-3-1 viability, CellTiter-Glo ATP luminescence, 72 h. Potency, µM (titrated, usually from 46.1 µM), most hits filed as cytotoxic. 400,000 compounds, 1.4% hits. AID 1347075, 2019; note: % is set by controls: 0 for no effect and ±100 for the full control effect; nearly all actives have a fitted effect of over 60% in size
#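 Parental KB-3-1 viability, qHTS format: 72 h compound exposure, 37 °C; CellTiter-Glo; media-only wells and DMSO plates as controls; concentration-effect fits on corrected data.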
# TGFb inhibitor: qHTS for Inhibitors of TGF-b; 410,000 compounds, 1.2% hits; Potency, µM (top dose mostly 46.1 µM), inactives show top-dose activity, negative = inhibition, most hits filed as inhibitors; HepG2 CAGA-GFP TGF-b/SMAD3 reporter, GFP fluorescence, 18 h; TGF-beta stimulated, 500 pg/mL final; note: % is set by controls: 0 for no effect and ±100 for the full control effect; nearly all actives have a fitted effect of over 65% in size
#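 Cell-based qHTS in HEPG2 carrying a CAGA-GFP Smad reporter; compounds added before 500 pg/mL final TGF-beta, 18 h incubation at 37 degrees C, GFP fluorescence quantified per cell by imaging cytometry.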
# HepG2 tox-1: qHTS for Inhibitors of TGF-b: Cytotox Counterscreen | HepG2 CAGA-GFP viability, ATP luminescence, 18 h | Potency, µM (highest dose often 46.1 µM), for inactives: top-dose activity change, negative = cytotoxicity, hits mostly cytotoxic | 410,000 compounds, 0.76% hits | AID 588856, 2011
#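 HepG2 CAGA-GFP cells (1000/well, DMEM with 1% FBS) received compound, then TGF-beta at 500 pg/mL final, and were incubated 18 hours at 37 degrees C. Viability was read by CellTiter-Glo luminescence. Media-only wells were set as complete cell-killing and DMSO as no toxicity.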
# TGFb CAGA inh: qHTS for Inhibitors of TGF-b: Confirmation of Cherry Picks; Potency, µM (doses to about 46.1 µM), for inactives: top-dose activity, negative = inhibition, most hits filed as inhibitors; 1,600 compounds, 63% hits; shares compounds with TGFb inhibitor; HepG2 CAGA-GFP TGF-b reporter, GFP fluorescence, 18 h; cells stimulated with TGF-beta, 500 pg/mL; AID 720534, 2013; note: % is set by controls: 0 for no effect and ±100 for the full control effect; nearly all actives have a fitted effect of over 65% in size
# HepG2 tox-2: qHTS for Inhibitors of TGF-b: Cytotox Counterscreen for Cherry Picks. shares compounds with TGFb inhibitor. HepG2 CAGA-GFP viability, ATP luminescence, 18 h; cells stimulated with TGF-beta, 500 pg/mL. Potency, µM (top dose mostly 46.1 µM), for the others: top-dose activity, negative = cytotoxicity, most hits filed as inhibitors. 1,600 compounds, 27% hits. AID 720535, 2013; note: % is set by controls: 0 for no effect and ±100 for the full control effect; nearly all actives have a fitted effect of over 70% in size
# CCL64 TGFb inh: qHTS for Inhibitors of TGF-b: CCL64 Cells Orthogonal Assay for Cherry Picks; shares compounds with TGFb inhibitor; 1,600 compounds, 41% hits; CCL64 CAGA-GFP reporter, TGF-b stimulated, GFP fluorescence, 18 h; AID 720536, 2013; Potency, µM (doses to about 46.1 µM), inactives show at the top dose activity, negative = inhibition, usual class: inhibitors; note: nearly all actives have a fitted effect of over 65% in size
# TGFb COP inh: qHTS for Inhibitors of TGF-b: Hit Validation in HepG2 Cells using COP promoter. shares compounds with TGFb inhibitor. AID 720537, 2013. 1,600 compounds, 3% hits. Potency, µM (titrated, usually from 46.1 µM), for the others: top-dose activity, negative = inhibition, most hits filed as inhibitors. HepG2 COP-GFP TGF-b reporter, GFP fluorescence, 18 h; cells stimulated by added recombinant TGF-beta; note: nearly all actives have a fitted effect of over 70% in size
# The depositor's hits bear a star; i = inactive; ? = inconclusive; . = no result shown; ! = not confirmed by another sample; [ ] = dose if it differs, or a comment. Calls come from the whole dose curve; as a rule, active = well fitted curve in the direction sought with a large enough effect; inconclusive = small, poorly fitted or top-dose-only effect, or another doubt; inactive = no such curve, though single readings can be large; an effect the other way counts as inactive or inconclusive. Potency is the fitted concentration of half-maximal effect.
SMILES,ATXN viability,ATXN2 expr inh,KB-V1 MDR tox,KB-3-1 tox,TGFb inhibitor,HepG2 tox-1,others
CCOC(=O)[C@]12Cc3cc(C)ccc3[C@H]1N(C(C)C)C(=O)c1ccccc12,.,?,i,4.1µM*,.,.,
CCOC(=O)[C@]12Cc3c(cc(OC)c(OC)c3OC)[C@H]1N(C(C)C)C(=O)c1ccccc12,?,?,8.2µM*,13µM*,.,.,
O=C1NCCOC(=O)[C@H](Cc2ccc(F)cc2)CC/C=C/C[C@@H]1CC(=O)N(CCO)Cc1ccccc1,i,-4%,i,i,?,-13%,
CN(C)c1ccc(/C=C/C=C/c2sc3ccccc3[n+]2C)cc1,?,?,i,10µM*,8.9µM*,-20%,
CN(C)c1ccc(/C=C/c2cc[n+](C)c3ccccc23)cc1,6µM*,?,16µM*!,2.9µM*!,7.1µM*,-70%,
CC[n+]1c(/C=C/N(C)c2ccccc2)sc2ccc(Cl)cc21,.,?,12µM*,15µM*,?,-34%,
CC(C)(C)C1CCc2onc(C(=O)O)c2C1 (stereo unspecified),?,0%,i,i,10%,2%,
COc1ccc(NC(=O)CCn2cc(C)c3ccccc32)cc1,i,-3%,i,i,?,-25%,
CCOC(=O)N1CCC(NC(=O)c2ccc3c(c2)N(Cc2cccc(C)c2)C(=O)c2ccccc2S3(=O)=O)CC1,i,-10%,i,i,?,9%,
CCOP(=O)(CCP(=O)(OCC)OCC)OCC.C[CH2][Sn]([Cl])([Cl])[CH2]C,?,19µM*,?,?,?,2%,
O=C(c1ccc(CS(=O)(=O)c2ccccc2)o1)N1CCC2(CC1)OCCO2,i,4%,13µM*,i,-8%,6%,
CC(=O)[O][Hg][c]1ccccc1,4.5µM*,4.5µM*,.,.,.,.,
COc1ccccc1N1CCN(C(=O)c2cc3c(-c4ccccc4F)nn(C)c3s2)CC1,.,?,?,?,?,16%,
CC1CCN(C(=O)Cn2c3ccccc3c3nc4n(c(=O)c32)CCCS4)CC1,?,-19%,i,i,0%,9%,
CC[n+]1c(/C=C/C=C/c2ccc(N(C)C)cc2)sc2ccccc21,.,?,?,1.5µM*,?,-15%,
NS(=O)(=O)c1cc(C2(O)NC(=O)c3ccccc32)ccc1Cl (stereo unspecified),i,9%,i,i,8%,4%,
COC(COC(N)=O)C1=C(N2CC2)C(=O)C(C)=C(N2CC2)C1=O (stereo unspecified),?,3.5µM*,?,4.1µM*,?,-89%,
Cc1c(C(=O)NCc2ccc3c(c2)OCO3)cnn1-c1ncc2c(n1)-c1ccccc1CC2,i,.,.,.,.,.,
COC(=O)C1=C(c2cc3ccccc3o2)C[C@@H]2CC[C@H]1N2C(=O)N1CCCCC1,?,-30%,?,5.8µM*,?,-33%,
O=C1N[C@@H](Cc2ccccc2)C(=O)N2[C@H]3Nc4ccccc4[C@@]3([C@]34C[C@H]5C(=O)N[C@@H](Cc6ccccc6)C(=O)N5[C@H]3Nc3ccccc34)C[C@@H]12,13µM*,?,i,i,?,-4%,
CC(C)c1ccc(C(=O)N2CCCC(c3cc(C(=O)Nc4ccccc4Cl)no3)C2)cc1 (stereo unspecified),i,-9%,?,18µM*,?,-27%,
CCOC(=O)[C@]12Cc3cc(C)ccc3[C@H]1N(Cc1ccccc1)C(=O)c1ccccc12,?,?,?,?,10µM*,-21%,
CCN(CC)CCNC(=O)c1c(O)c2ccccc2n(Cc2ccccc2)c1=O,?,-22%,i,i,-17%,-20%,
CCOC(=O)[C@]12Cc3cc(C)ccc3[C@H]1N(Cc1ccccc1)C(=O)c1cc(F)c(F)cc12,16µM*,18µM*,i,3.3µM*,.,.,
COc1ccc(C(O)P(=O)(OC2CCCCC2)c2ccc(N(C)C)cc2)cc1OC (stereo unspecified),i,5%,i,i,?,-2%,
Cc1cnc(SCc2ccccn2)nc1C1CCCN(C(=O)c2ccc(-c3ccccc3F)cc2)C1 (stereo unspecified),i,.,.,.,.,.,
COc1ccc(CN2CCc3nc(N4CCN(c5ccc(F)cc5)CC4)ncc3C2)c(OC)c1OC,i,?,?,i,?,-25%,
CCOC(=O)c1c(C)n(Cc2ccccc2)c2ccc(OCC(O)Cn3nc(C)cc3C)cc12 (stereo unspecified),?,-18%,i,i,14µM*,-10%,TGFb CAGA inh=21µM*;HepG2 tox-2=?;CCL64 TGFb inh=15µM*;TGFb COP inh=40%
CN(C)C(=O)Oc1ccnc2cc(Cl)ccc12,i,-5%,i,i,2%,5%,
C[n+]1c(-c2ccccc2)sc2ccccc21,?,.,i,i,-18%,-18%,
